Source: PubChem BioAssay
Abeta yeast res = compounds reversing amyloid beta toxicity in yeast. yeast expressing A-beta42, growth rescue, OD600, 48 h; response scale: 0% DMSO, 100% iron-clioquinol control. Potency, µM (top dose mostly 46.1 µM), actives largely listed as activators. hit rate 0.063% among 410,000. AID 1347071; also: nearly all actives have a fitted effect of over 55% in size
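Yeast growth medium received pinned compounds, then yeast cells expressing toxic A-beta were added; plates incubated at 30 C for 48 hr. Growth read as absorbance at 600 nm, normalized to DMSO and equimolar FeCl3 plus clioquinol controls.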
FUS yeast rescue = FUS proteinopathy suppression in yeast. S. cerevisiae FUS-expressing, growth rescue, OD600, 24 h. Potency, µM (doses to about 76.6 µM), hits mostly activators. hit rate 0.24% among 390,000; also: nearly all actives have a fitted effect of over 55% in size
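S. cerevisiae expressing FUS from galactose induction served as the toxicity model. Growth after 24hr at 30C, read as absorbance at 600 nm, indicates suppression of toxicity; compounds dosed at several concentrations.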
aSyn rescue = rescues yeast growth from alpha-synuclein toxicity. hit rate 0.14% among 370,000. AID 652106. Potency, µM (top dose mostly 46.1 µM), usual class: activators. Yeast expressing alpha-synuclein, growth rescue, BacTiter-Glo, 24 h; also: nearly all actives have a fitted effect of over 65% in size
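Rescue of yeast growth: cells expressing toxic alpha-synuclein, induced in galactose at OD600 0.02, incubated with compound 24 h at 30 C. ATP luminescence quantified growth; inhibitors of toxicity appear as activators.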
TDP-43 yeast inh = inhibitors of TDP-43 toxicity in yeast; TDP-43 expressing yeast growth rescue, BacTiter-Glo, 24 h; hit rate 1.8% among 410,000; Potency, µM (doses to about 46.1 µM), most hits filed as activators; also: nearly all actives have a fitted effect of over 50% in size
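Cell-based yeast growth screen: TDP-43 expression induced in galactose, inoculum OD600=0.02 after raffinose pregrowth to mid-log. Read-out BacTiter-Glo luminescence at 24 hr, 30 deg C; inhibition of toxicity seen as signal increase.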
A number is an active result; . = inactive; ? = inconclusive; / = not tested or not shown; ! = not confirmed by another sample; [ ] = dose if it differs, or a comment. In the library only some 2.1% were active in any assay of this set; here they are far more common. Calls follow the shape of the dose curve; as a rule, active = well fitted curve in the direction sought with a large enough effect; inconclusive = small, poorly fitted or top-dose-only effect, or another doubt; inactive = no such curve, though single readings can be large; an effect the other way counts as inactive or inconclusive.

SMILES | Abeta yeast res | FUS yeast rescue | aSyn rescue | TDP-43 yeast inh
Cc1cccc(C)c1OCC(=O)N/N=C/c1ccc2c(c1)OCO2 | . | . | . | .
C#CCOCCOCCOCCNc1nc(N2CCN(C(=O)CCCCCCCCCCNC(=O)[C@H]([C@@H](C)CC)n3cc(CCCCCN)nn3)CC2)nc(N2CCN(C(=O)CCCCCCCCCCNC(=O)[C@H](CCCCN)n3cc(CCCC(=O)O)nn3)CC2)n1 | . | ? | . | .
Nc1ccccc1C(=O)N1CCCC1 | . | . | . | .
CCOC(=O)Cn1c(CN(Cc2ccccc2)Cc2ccccc2)nc2c1c(=O)n(C)c(=O)n2C | . | ? | . | 22µM
CC(=O)Nc1ccc(-c2ccnc3c2CC(C(=O)Nc2ccc(C(C)C)cc2)O3)cc1 (centres undefined) | . | ? | . | .
O=C(N/N=C\c1ccccn1)C1COc2cc3ccccc3cc2O1 (centres undefined) | ? | . | 20µM | .
CCCCCC/C=N/Nc1nnc(Cc2ccccc2)c(=O)[nH]1 | . | . | . | 20µM
CC(C)C(NC(=O)c1ccc(C(C)(C)C)cc1)C(=O)NCc1ccccn1 (centres undefined) | . | . | . | .
CCC(=O)N1CCc2cc(Br)c(S(=O)(=O)N3CCC(C(=O)NC(C)(C)C)CC3)cc21 | / | . | / | /
O=C(c1ccc(-c2ccccc2)cc1)N1CCN(c2ccccn2)CC1 | . | . | . | .[9.22 µM]
Cc1ccc(C)c2sc(N3CCN(C(=O)C(C)(C)C)CC3)nc12 | . | . | / | 35.5µM
COc1ccc(C(C)NC(=S)NCc2ccc(F)cc2)cc1 (centres undefined) | 11µM | . | . | ?
Cc1cccn2c(CN3CCCC(c4ccccc4)C3)c(C(=O)N3CCOCC3)nc12 (centres undefined) | . | . | . | .[0.397 µM]
CCOc1ccc(NC(=O)c2nc(S(=O)(=O)Cc3ccccc3F)ncc2Cl)cc1 | . | . | 11µM! | ?
O=C1OC(/C(=C\Nc2ccc(F)cc2F)[N+](=O)[O-])c2ccccc21 (centres undefined) | . | . | 18µM | ?
O=C(O)c1c2c(nc3ccc(S(=O)(=O)N4CCC(C(=O)NC5CCCCCC5)CC4)cc13)CCCC2 | . | . | . | .
CC(C)Oc1ccc(F)cc1-c1cc(C(=O)NCc2cccs2)[nH]n1 | . | ? | . | 35µM
O=C(CC1CC2CCC1C2)N1CCN(S(=O)(=O)c2ccccc2C(F)(F)F)CC1 (centres undefined) | . | ? | .[1.84 µM] | 22.4µM
COc1ccc(CNC(=O)C2Cc3c(-c4ccccc4)ccnc3O2)cc1OC (centres undefined) | . | . | . | .
CC1(C2CC2)NC(=O)N(CC(=O)Nc2ccccc2F)C1=O (centres undefined) | . | . | . | .
Cn1c(NCC(O)c2ccccc2)nc2c1c(=O)n(Cc1ccc(Cl)cc1)c(=O)n2C (centres undefined) | . | . | . | .
CCOC(=O)c1cccc(NC(=O)C2Cc3ccccc3N2C(=O)c2ccccc2)c1 (centres undefined) | . | . | / | .
COc1ccc(CNC(=O)CCSCc2ccccc2C)cc1 | . | . | . | 7.1µM
CN(c1ccc(Cl)cc1)c1cc(=O)n(C)c2ccccc12 | . | . | . | 15.8µM
CC(=O)N(c1ccc(Cl)cc1)c1cn(C(C)=O)c2ccccc12 | . | . | . | 20µM
SMILES | Abeta yeast res | FUS yeast rescue | aSyn rescue | TDP-43 yeast inh
O=C(CCNc1cc(Cl)cc(Cl)c1)c1cccs1 | . | . | . | 10µM
Cn1c(NCC2CCCCC2)nc2cc(-c3ccsc3)sc2c1=O | . | . | . | 20µM
CCOC(=O)c1nc(NCCc2ccccc2)sc1C | . | . | . | 13µM
O=c1c(Sc2ccccc2)c(C(F)(F)F)[nH]n1-c1ccccc1 | . | . | / | 14µM
CC(=O)c1ccc(C(=O)N2CCC(n3nccc3NC(=O)C3CC3)CC2)cc1 | . | / | . | .
COC(=O)[C@@]12CCCCN1[C@H](c1ccc(-c3ccc(F)cc3)cc1)[C@@H]1C(=O)N(C)C(=O)[C@@H]12 | . | . | . | 12.6µM
CCCCn1c(=O)c(CCC(=O)OCC(=O)Nc2ccc(F)c(Cl)c2)nc2ccccc21 | . | . | . | .
COc1ccc(S(=O)(=O)NCCc2csc(-c3ccc(F)cc3)n2)cc1 | . | . | / | 15.8µM
O=C(Nc1nnc(-c2ccco2)o1)c1ccc(Cl)s1 | . | . | . | ?
Cc1ccc(/C=C(\NC(=O)c2ccc(C)cc2)c2nc(=S)[nH][nH]2)cc1 | . | . | . | 20µM
COC(=O)CC[C@H](/C=C/C(=O)OC(C)(C)C)Sc1ccc(C(C)(C)C)cc1 | / | . | / | /
C=CCn1c(SCc2ccc(C#N)cc2)nnc1-c1ccco1 | / | . | / | /
COc1ccc(F)cc1-c1cc(C(=O)NCc2cccc(Cl)c2)[nH]n1 | . | . | . | 14µM
COc1cccc(N2CCN(c3cnc4ccccc4n3)CC2)c1 | . | . | . | 35µM
COc1ccc(S(=O)(=O)Nc2cc(Cl)ccc2OC)cc1 | . | / | . | 3.2µM
O=C1C2C3C=CC(C3=C(c3ccccc3)c3ccccc3)C2C(=O)N1CCO (centres undefined) | . | . | . | 20µM
Cn1c(Cc2ccccc2)nnc1SCc1cc(=O)n2ccsc2n1 | . | . | . | .[9.22 µM]
COc1ccc(S(=O)(=O)NCCc2sc(-c3ccccc3)nc2C)cc1F | . | . | . | 22.4µM
CNC(=S)NNC(=O)c1ccc(=O)n(Cc2ccc(Cl)cc2Cl)c1 | . | . | . | .
O=C(NNC(=O)c1ccco1)c1ccccc1 | . | . | . | .
COCCOC(=O)N(C)C[C@@H]1OCCCC[C@H](C)Oc2ccc(NC(=O)Nc3ccccc3)cc2C(=O)N([C@@H](C)CO)C[C@H]1C | / | . | / | /
Cc1ccc(C2=CCN(C)C(=O)N2c2ccccc2)cc1 | / | . | / | /
CC(=O)c1cccc(NC(=O)c2nc(-c3ccc(C)cc3)n3c2CCCCC3)c1 | . | ? | . | 20µM
COc1ccc(NC(=S)NC(=O)c2ccccc2)cn1 | . | . | . | .
O=C(COC(=O)c1cc(Cl)ccc1[N+](=O)[O-])Nc1cccc2ccccc12 | . | / | . | 20µM
Cc1cccc(C2NC(=O)c3ccccc3O2)c1 (centres undefined) | . | . | . | 14µM
COc1cc2c(cc1NC(=O)CSc1nnc(COc3ccccc3)n1Cc1ccco1)oc1ccccc12 | / | . | / | /
CC(C)(C)n1nnnc1C(c1cccnc1)N1CCN(c2ccccn2)CC1 (centres undefined) | . | . | . | .
O=C(CN1c2cccc3cccc(c23)S1(=O)=O)NCc1ccc2c(c1)OCO2 | . | . | . | .
